Source: PubChem BioAssay (EPA / NIEHS)
Activity calls are given as the source filed them. Rule for the calls: active = hit-call score of the fitted dose curve at least 0.9, where 1 is the maximum; inactive = score below 0.9.

Assay: ATG_RORE_CIS: Attagene CIS-FACTORIAL HepG2 Assay for human RAR-related Orphan Receptor Element (RORE) (AID 2282959)
Settings: HepG2 Attagene cis-factorial RORE reporter, mRNA; actives raise or lower the signal
Procedure: ATG_CIS is a cell-based, multiplexed-readout assay that uses HepG2, a human liver cell line, with measurements taken at 24 hours after chemical dosing in a 24-well plate.ATG_RORE_CIS is one of 52 assay component(s) measured or calculated from the ATG_CIS assay. It is designed to make measurements of mRNA induction, a form of inducible reporter, as detected with fluorescence intensity signals by Reverse transcription polymerase chain reaction (RT-PCR) and Capillary electrophoresis technology.Data from the assay component ATG_RORE_CIS was analyzed into 1 assay endpoint. This assay endpoint, ATG_RORE_CIS, was analyzed with bidirectional fitting relative to DMSO as the negative control and baseline of activity. Using a type of inducible reporter, measures of mRNA for gain or loss-of-signal activity can be used to understand the reporter gene at the transcription factor-level as they relate to the gene RORA and RORB and RORC. Furthermore, this assay endpoint can be referred to as a primary readout, because this assay has produced multiple assay endpoints where this one serves a reporter gene function. To generalize the intended target to other relatable targets, this assay endpoint is annotated to the nuclear receptor intended target family, where the subfamily is orphan.
Human liver HepG2 cells are transiently transfected with multiple reporter transcription units (MRTUs) in 6-well plates using FuGene 6 reagent (Roche; 3 ml FuGene/1 mg DNA). The MRTU constructs are regulated by a cis-regulating element (promoter). […] A major difference between the CIS and TRANS system is that in CIS activities of endogenous TFs are measured, whereas the TRANS assay evaluates changes in activities of exogenous, chimeric NR-Gal4 proteins. […] At the end of 24 hour incubation, total RNA was isolated using TriZol reagent (Invitrogen). The isolated RNA is then reverse-transcribed using oligo(dT) primer and Mo-MLV reverse transcriptase (Invitrogen) with DNAse I (Ambion) treatment for 30 min. The one-tenth of the produced cDNA was amplified by PCR using Taq DNA polymerase (Invitrogen) and two reporter sequence-specific primers. The PCR products were fluorescently labeled by primer extension with 6-arboxyfluorescein (6-FAM) 5'-labeled reporter sequence-specific primer (2 min at 95 C, 20 s at 68 C and 10 min at 72 C) and these products were digested with 5U of HpaI (New England Biolabs) for 2h at 37 C. The fragments were purified using Qiaquick PCR columns (Qiagen), analyzed on an ABI 3130xL genetic analyzer (Applied Biosystems) with peak positions identified by using a set of X-rhodamine (ROX)-labeled MapMarker1000 molecular weight standards (BioVentures). The raw capillary electrophoresis data was processed using Attagraph software (Attagene).

| Compound | AC50 | outcome |
| --- | --- | --- |
| O=S1(=O)OC(c2cc(Br)c(O)c(Br)c2)(c2cc(Br)c(O)c(Br)c2)c2ccccc21 | 93 µM (active) | – |
| Brc1ccc(Oc2c(Br)cc(Br)cc2Br)c(Br)c1 | – | inactive |
| O=S(=O)(F)C(F)(F)C(F)(F)C(F)(F)C(F)(F)F | – | inactive |
| Cc1cc(SCc2sc(-c3ccc(C(F)(F)F)c(F)c3)nc2C)ccc1OCC(=O)O | 8.36 µM (active) | – |
| C#C[C@]1(O)CC[C@H]2[C@@H]3CCC4=CC(=O)CC[C@]4(C)[C@H]3CC[C@@]21C | – | inactive |
| [Cl][Sn]([c]1ccccc1)([c]1ccccc1)[c]1ccccc1 | – | inactive |
| C[C@@H]1O[C@@H](O[C@H]2C[C@@H](O)[C@]3(CO)[C@H]4[C@H](O)C[C@]5(C)[C@@H](C6=CC(=O)OC6)CC[C@]5(O)[C@@H]4CC[C@]3(O)C2)[C@H](O)[C@H](O)[C@H]1O | – | inactive |
| Cc1cccc(N=Nc2ccc(N(C)C)cc2)c1 | – | inactive |
| CC(C)(c1ccccc1)c1cc(-n2nc3ccccc3n2)c(O)c(C(C)(C)c2ccccc2)c1 | – | inactive |
| Cc1ccc(OP(=O)(Oc2ccc(C)cc2C)Oc2ccc(C)cc2C)c(C)c1 | – | inactive |
| O=S(=O)(Oc1ccc(Cl)cc1)c1ccc(Cl)cc1 | – | inactive |
| CN(C)[C@@H]1C(=O)C(C(N)=O)=C(O)[C@@]2(O)C(=O)C3=C(O)c4c(O)ccc(Cl)c4[C@@](C)(O)[C@H]3C[C@@H]12 | – | inactive |
| CC1(C)COP(Oc2ccccc2)OC1 | – | inactive |
| CCCCCCCCCCBr | – | inactive |
| C#CCOC(=O)/C=C(C)/C=C/CC(C)CCCC(C)C (stereo not given) | – | inactive |
| O=C1C=CC(=O)c2ccccc21 | – | inactive |
| N#Cc1ccncc1 | – | inactive |
| CCCCCCCCCCCCCl | – | inactive |
| Nc1nc(N)nc(Cl)n1 | – | inactive |
| CCCCC(CC)C(=O)Cl (stereo not given) | – | inactive |

| Compound | AC50 | outcome |
| --- | --- | --- |
| Cc1cc(Cl)ccc1OCCCC(=O)O | – | inactive |
| CNC(=O)N(C)c1nc2ccccc2s1 | – | inactive |
| O=S(=O)(c1ccc(Cl)cc1)c1cc(Cl)c(Cl)cc1Cl | – | inactive |
| CC(c1ccccc1)(c1ccc(O)cc1)c1ccc(O)cc1 | – | inactive |
| O=CCCl | – | inactive |
| CC(C)(C#N)N=NC(C)(C)C#N | – | inactive |
| N#Cc1cccnc1 | – | inactive |
| Cl[C@H]1OCCO[C@@H]1Cl | – | inactive |
| CCCCN(CCCC)C(=S)S | – | inactive |
| CCCCS(=O)(=O)Cl | – | inactive |
| O=C/C(Cl)=C(/Cl)C(=O)O | – | inactive |
| Clc1cc(C(Cl)(Cl)Cl)cnc1Cl | – | inactive |
| CC(C)CP(=S)(S)CC(C)C | – | inactive |
| COC(=O)Nc1cccc(OC(=O)Nc2cccc(C)c2)c1 | – | inactive |
| Cc1ccccc1OP(=O)(Oc1ccccc1)Oc1ccccc1 | – | inactive |
| ClCCN1CCOCC1 | – | inactive |
| N#Cc1ccccc1N | – | inactive |
| C[As+](C)(C)CC(=O)[O-] | – | inactive |
| O=C(Nc1ccc(Br)cc1)c1cc(Br)cc(Br)c1O | – | inactive |
| c1ccc2sc(SNC3CCCCC3)nc2c1 | – | inactive |
